Experimental data published in the supplement of paper PMC12669032.
Unmarked numbers belong to inactive results.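 How the source made its calls: active = AUC reduced over 20% with Padj below 0.05 in at least 2 of 3 replicates; inactive = otherwise.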

Key:
Assay in all cases: growth AUC relative to DMSO control (median of replicates) (fraction); higher = more growth (less inhibition), active = hit call of the paper
Conditions in all cases: 20 µM; 24 h
Coprococcus comes = system: Coprococcus comes
In short: (§1)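 Area under the growth curve was normalised to the plate median of solvent-only wells, except on the industrial chemical plate, where row and column medians were used. Curves came from gut bacterial monocultures grown anaerobically at 37 °C in mGAM with 20 µM compound (1% DMSO), starting at OD600 0.05 and read at OD600 every hour for 24 h. The minimum OD of each curve was set to 0, and values are medians of three biological replicates grown on separate days.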

Escherichia coli ED1a = system: Escherichia coli ED1a
In short: as §1

Escherichia coli IAI1 = system: Escherichia coli IAI1
In short: as §1

Eubacterium rectale = system: Eubacterium rectale
In short: as §1

[1] = system: Fusobacterium nucleatum subsp. animalis
In short: as §1

Lactobacillus gasseri = system: Lactobacillus gasseri
In short: as §1

Lactobacillus paracasei = system: Lactobacillus paracasei
In short: as §1

Odoribacter splanchnicus = system: Odoribacter splanchnicus
In short: as §1

[2] = system: Parabacteroides distasonis
In short: as §1

Parabacteroides merdae = system: Parabacteroides merdae
In short: as §1

Roseburia intestinalis = system: Roseburia intestinalis
In short: as §1

Streptococcus salivarius = system: Streptococcus salivarius
In short: as §1

Row | SMILES | growth AUC (Coprococcus comes) | growth AUC (Escherichia coli ED1a) | growth AUC (Escherichia coli IAI1) | growth AUC (Eubacterium rectale) | growth AUC [1] | growth AUC (Lactobacillus gasseri) | growth AUC (Lactobacillus paracasei) | growth AUC (Odoribacter splanchnicus) | growth AUC [2] | growth AUC (Parabacteroides merdae) | growth AUC (Roseburia intestinalis) | growth AUC (Streptococcus salivarius)
1 | ClC(Cl)=C(c1ccc(Cl)cc1)c1ccc(Cl)cc1 | 0.914 | 1 | 0.986 | 1.02 | 1.03 | 0.938 | 0.921 | 1.02 | 0.985 | 0.909 | 0.945 | 0.965
2 | COC(=O)C1(O)c2ccccc2-c2ccccc21 | 0.939 | 0.966 | 1.01 | 0.95 | 0.911 | 1.07 | 1 | 0.988 | 1.03 | 0.993 | 1 | 1
3 | CCOC(=O)CC(SP(=S)(OC)OC)C(=O)OCC (stereo not drawn) | 0.984 | 0.975 | 1.02 | 1.07 | 0.977 | 0.917 | 1.13 | 1.07 | 0.959 | 1.01 | 0.99 | 0.939
4 | O=C(O)C(Cl)Cl | 0.959 | 1.01 | 0.966 | 0.977 | 1.04 | 1.04 | 1.05 | 0.997 | 0.998 | 1.03 | 1.02 | 1.02
5 | CC(C)(C)c1cc([N+](=O)[O-])cc([N+](=O)[O-])c1O | 0.859 | 0.93 | 0.923 | 0.908 | 0.638 | 0.852 | 0.859 | 0.722 | 0.83 | 0.942 | 0.802 | 0.848
6 | C=CCN=C=S | 1 | 1.01 | 0.979 | 0.974 | 1.06 | 1.05 | 0.991 | 1 | 0.996 | 1.03 | 0.986 | 0.994
7 | CN(C)C(CSS(=O)(=O)c1ccccc1)CSS(=O)(=O)c1ccccc1 | 1.03 | 0.97 | 1.01 | 1.53 | 0.932 | 0.85 | 0.95 | 0.98 | 0.95 | 0.992 | 1.02 | 0.973
8 | CSC1=N[C@@](C)(c2ccccc2)C(=O)N1Nc1ccccc1 | 0.988 | 1.01 | 0.993 | 1.08 | 1.2 | 0.853 | 0.968 | 0.924 | 0.872 | 0.953 | 0.997 | 1.01
9 | CCCN(CCC)C(=O)SCc1ccccc1 | 1.01 | 1.01 | 0.985 | 1.09 | 1.01 | 1.02 | 0.963 | 1.08 | 0.89 | 0.998 | 0.984 | 1
10 | CC1(C)[C@H](/C=C(\Cl)C(F)(F)F)[C@@H]1C(=O)O[C@@H](C#N)c1cccc(Oc2ccccc2)c1 | 0.959 | 1 | 0.992 | 0.961 | 0.953 | 0.853 | 0.996 | 1 | 0.985 | 0.957 | 0.919 | 0.957
11 | CCCN(CCC)c1c([N+](=O)[O-])cc(S(N)(=O)=O)cc1[N+](=O)[O-] | 0.973 | 0.996 | 0.973 | 0.894 | 0.9 | 0.935 | 0.942 | 0.934 | 0.971 | 0.997 | 0.961 | 0.985
12 | CCOC(=O)C(C)OC(=O)c1cc(Oc2ccc(C(F)(F)F)cc2Cl)ccc1[N+](=O)[O-] (stereo not drawn) | 0.933 | 1.01 | 0.964 | 1.01 | 0.999 | 0.86 | 0.973 | 0.891 | 0.789 (active) | 0.885 | 0.78 (active) | 0.903
13 | CCNc1nc(NC(C)C)nc(OC)n1 | 1.02 | 1 | 0.999 | 1.05 | 1.05 | 0.911 | 0.969 | 1.01 | 0.922 | 0.982 | 0.953 | 0.945
14 | CNC(=O)Oc1ccccc1C(C)C | 1.04 | 1.01 | 1.02 | 1.07 | 1.07 | 1.04 | 0.861 | 1.03 | 0.998 | 1.03 | 1.06 | 1.04
15 | CC(COc1ccc(Oc2ccccc2)cc1)Oc1ccccn1 (stereo not drawn) | 0.962 | 0.999 | 0.968 | 1.04 | 0.97 | 0.989 | 0.939 | 1.03 | 0.979 | 0.929 | 0.94 | 1.01
16 | O=C(NCCc1ncc(C(F)(F)F)cc1Cl)c1ccccc1C(F)(F)F | 1 | 1.01 | 0.988 | 0.964 | 0.875 | 0.999 | 1.01 | 0.985 | 0.96 | 0.996 | 0.987 | 1.01
17 | O=C(O)CCCOc1ccc(Cl)cc1Cl | 1.05 | 0.984 | 0.981 | 1.18 | 0.933 | 1.01 | 1 | 1.11 | 0.919 | 0.979 | 0.966 | 0.969
18 | O=C(O)COc1cc(Cl)c(Cl)cc1Cl | 0.994 | 0.965 | 1.04 | 0.93 | 0.989 | 1.19 | 0.995 | 0.98 | 1 | 0.98 | 0.966 | 1.02
19 | C=C/C=C/CC1=C(C)C(OC(=O)[C@@H]2C(/C=C(\C)C(=O)OC)C2(C)C)CC1=O.C=C/C=C/CC1=C(C)[C@@H](OC(=O)[C@@H]2C(C=C(C)C)C2(C)C)CC1=O (stereo partly drawn) | 0.953 | 1.01 | 0.966 | 0.858 | 1.04 | 1.02 | 0.864 | 0.985 | 0.954 | 0.932 | 1.02 | 0.947
20 | Cc1ccccc1C(=O)Nc1cccc(OC(C)C)c1 | 1.02 | 0.991 | 1 | 0.953 | 0.955 | 1.06 | 1.01 | 1.03 | 1.04 | 0.974 | 1.01 | 0.988
21 | CCC(CC)Nc1c([N+](=O)[O-])cc(C)c(C)c1[N+](=O)[O-] | 0.982 | 0.987 | 0.947 | 0.979 | 0.93 | 0.858 | 0.935 | 1.11 | 0.974 | 0.942 | 0.897 | 0.959
22 | COP(=O)(OC)Oc1ccc([N+](=O)[O-])cc1 | 1.07 | 1.03 | 0.996 | 1.17 | 1.09 | 0.998 | 1.02 | 0.954 | 0.981 | 1.02 | 1.04 | 1.03
23 | CCCCC(O)(Cn1cncn1)c1ccc(Cl)cc1Cl (stereo not drawn) | 0.946 | 0.987 | 0.996 | 0.783 (active) | 1.04 | 0.952 | 0.936 | 0.894 | 1.01 | 0.931 | 1 | 0.991
24 | CNC(=O)Oc1cc(C)c(S(C)(=O)=O)c(C)c1 | 0.98 | 0.981 | 0.963 | 0.971 | 1.05 | 0.999 | 1.02 | 1.01 | 1.05 | 1.02 | 0.967 | 0.945
